# Inconclusive results are not listed. A call without a number means that no potency is given here. The source made the active and inactive calls. Calls follow the shape of the dose curve; as a rule, active = well fitted inhibition curve with a large enough effect; inconclusive = small, poorly fitted or top-dose-only effect; inactive = no such curve, though single readings can be large or run the other way.
# Target: Cytochrome P450 3A7 (Homo sapiens) (UniProt P24462)
# Test: Cytochrome P450 family 3 subfamily A member 7 (CYP3A7) small molecule antagonists: luciferase biochemical qHTS assay (AID 1963596); also: nearly all actives have a fitted effect of over 40% in size
# Conditions: P450-Glo CYP3A7 enzyme luminescence, 1 h; series mostly up to 57.4 µM
# Method in brief: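 Recombinant CYP3A7 P450-Glo luminescent assay: enzyme-proluciferin substrate mix preincubated with compound 10 min at room temperature, reaction started with NADPH regeneration system for 1 h. Luciferin detected by luminescence; ketoconazole as positive control.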
# Potency is read from the fitted curve at half-maximal effect.
# Cytochrome P450 3A7 (Homo sapiens), sequence (P24462 whole entry, looked up): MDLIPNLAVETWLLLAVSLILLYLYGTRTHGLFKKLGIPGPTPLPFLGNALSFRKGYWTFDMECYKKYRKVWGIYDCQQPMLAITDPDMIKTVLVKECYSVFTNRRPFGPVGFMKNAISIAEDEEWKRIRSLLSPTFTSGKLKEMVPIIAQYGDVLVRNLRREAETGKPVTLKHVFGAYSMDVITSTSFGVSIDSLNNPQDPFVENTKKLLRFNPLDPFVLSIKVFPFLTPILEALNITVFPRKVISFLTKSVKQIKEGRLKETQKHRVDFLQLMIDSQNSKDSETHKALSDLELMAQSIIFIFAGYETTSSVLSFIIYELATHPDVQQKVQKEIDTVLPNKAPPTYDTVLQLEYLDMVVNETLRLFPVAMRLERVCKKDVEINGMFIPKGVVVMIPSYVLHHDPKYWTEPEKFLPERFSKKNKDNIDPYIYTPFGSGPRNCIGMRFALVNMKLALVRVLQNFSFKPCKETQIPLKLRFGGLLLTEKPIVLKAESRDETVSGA
row,SMILES,Potency
1,CO/N=C(\C(=O)N[C@@H]1C(=O)N2C(C(=O)O)=C(CSc3nc(=O)c(O)nn3C)CS[C@H]12)c1csc(N)n1,inactive
2,CN(C)C(=O)CNC(=O)Cc1ccccc1,inactive
3,Oc1c(Br)cc(Br)c2cccnc12,inactive
4,COc1cc2nc(Cl)nc(N)c2cc1OC,inactive
5,CCN1CCC[C@H]1CNC(=O)c1c(O)c(Cl)cc(Cl)c1OC,inactive
6,C[N+]12CCC(CC1)C(OC(=O)C(O)(c1ccccc1)c1ccccc1)C2 (stereo not given),inactive
7,OC[C@]1(O)OC[C@@H](O)[C@H](O)[C@@H]1O,inactive
8,CCCCCCCCCCCCCCC[C@H](O)[C@@H](N)CO,inactive
9,C[C@@H]1CCN(C(=O)N2CCCC2)C[C@@H]1N(C)c1ncnc2[nH]ccc12,inactive
10,NC(=O)CC[C@@H]1NC(=O)[C@H](Cc2ccccc2)NC(=O)[C@H](Cc2ccc(O)cc2)NC(=O)CCSSC[C@@H](C(=O)N2CCC[C@H]2C(=O)N[C@@H](CCCN=C(N)N)C(=O)NCC(N)=O)NC(=O)[C@H](CC(N)=O)NC1=O,inactive
11,Cc1nc([N+](=O)[O-])cn1-c1ccc([N+](=O)[O-])cc1,inactive
12,O=[N+]([O-])c1nccn1CO[C@@H](CO)[C@H](O)CO,inactive
13,OCC(O)CS (stereo not given),inactive
14,CN(C)CCCO[C@@H]1[C@H]2OC(C)(C)O[C@H]2O[C@@H]1C(O)CO (stereo not given in full),inactive
15,CC(C)C(=O)Nc1cccc(C(F)(F)F)c1,inactive
16,O=C(Oc1ccccc1)c1cccc(C(=O)Oc2ccccc2)c1,inactive
17,COP(=O)(OC)OC(c1ccc(Cl)cc1)P(=O)(OC)OC (stereo not given),inactive
18,NC(=O)c1ncn([C@@H]2O[C@H](CO)[C@@H](O)[C@H]2O)n1,inactive
19,O=C(O)[C@@H]1CSCN1,inactive
20,Cl/C(=C\n1cncn1)c1ccc(Cl)cc1Cl,inactive

row,SMILES,Potency
1,CC[N+](CC)(CC(=O)Nc1c(C)cccc1C)Cc1ccccc1,inactive
2,CC(N)CCCC(C)(C)O (stereo not given),inactive
3,CO[C@@H]1[C@@H](O[C@@H]2O[C@H](C)[C@@H](O[C@H]3C[C@@](C)(O)[C@@H](O)[C@H](C)O3)[C@H](N(C)C)[C@H]2O)[C@@H](CC=O)C[C@@H](C)[C@@H](O[C@@H]2CC[C@H](N(C)C)[C@@H](C)O2)/C=C/C=C/C[C@@H](C)OC(=O)C[C@H]1OC(C)=O,inactive
4,NC(=O)NC1N=C([O][Al])NC1=O (stereo not given),12.3 µM (active)
5,O=C(O)c1cn(C2CC2)c2cc(Cl)c(F)cc2c1=O,inactive
6,CCO/C([O-])=N/c1c[n+](N2CCOCC2)no1,inactive
7,CCCOC(=O)c1ccccc1,inactive
8,CC(=O)Nc1c(I)c(NC(C)=O)c(I)c(C(=O)O)c1I,inactive
9,Cn1c(=O)c2c(ncn2CC(=O)O)n(C)c1=O,inactive
10,O=C(O)c1[nH]n(-c2ccc(S(=O)(=O)O)cc2)c(=O)c1N=Nc1ccc(S(=O)(=O)O)cc1,inactive
11,OC[C@H]1O[C@@H](Oc2ccc(O)cc2)[C@H](O)[C@@H](O)[C@@H]1O,inactive
12,CCCCCCCCCCCCCCCC(=O)OC(C)C,inactive
13,O=C(O)CCc1nc2ccccc2[nH]1,inactive
14,NC(=O)N[C@@H](CCC(=O)O)C(=O)O,inactive
15,N=C(N)N,inactive
16,C[C@H](CN1CCCC1)C(=O)c1ccc(C(F)(F)F)cc1,inactive
17,CC(=O)OCC(=O)[C@@]1(OC(C)=O)[C@@H](C)C[C@H]2[C@@H]3C[C@H](F)C4=CC(=O)C=C[C@]4(C)[C@@]3(F)[C@@H](O)C[C@@]21C,inactive
18,CN1C(=O)c2ccccc2C1=O,inactive
19,Cc1ccc(C(=O)C(C)CN2CCCCC2)cc1 (stereo not given),inactive
20,O=C1c2cccc3c2[C@H](CCC3)CN1[C@@H]1CN2CCC1CC2,inactive
